Tau fluor counter – counter-screen for tau fibril formation inhibitors; Potency, µM (top dose mostly 57.7 µM), for inactives: at the top dose activity change, negative = decrease; tau K18 P301L Alexa594 fluorescence, heparin fibrillization; hit rate 0.93% among 280,000; also: nearly all actives have a fitted effect of over 55% in size
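Human tau K18 P301L (15 uM unlabeled, 0.24 uM Alexa 594-labeled) in 100 mM sodium acetate pH 7 with 20 uM heparin, 6 hr at 37 C. ThT 30 uM added, 1 hr ambient; Alexa 594 FP and total fluorescence read at 555/632 nm.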
TR SRC2 fluor cs – counter-screen for TRb-SRC2 inhibitors: fluorescence interference; TRb/SRC2 Texas Red total fluorescence interference; Potency, µM (series often up to 106 µM), without a hit: top-dose fluorescence change, negative = quenching; hit rate 0.29% among 280,000; active = well fitted curve in either direction with a large enough effect; inconclusive = small, poorly fitted or top-dose-only effect
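Human TRb ligand-binding domain at 0.6 uM with 20 nM Texas Red SRC2 peptide in Tris buffer containing 1 uM T3 and 5% DMSO, incubated with compound 5 h at ambient temperature. Total fluorescence (555/632 nm) calculated as parallel + 2 × perpendicular.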
Tau fibril FP – blocks human tau fibril formation measured by polarization | P10636 | K18 P301L tau heparin fibrillization, Alexa594 FP, 6 h | hit rate 0.39% among 280,000 | Potency, µM (highest dose often 57.7 µM), without a hit: at the highest dose activity, negative = inhibition, actives largely listed as inhibitors | AID 1468; also: nearly all actives have a fitted effect of over 55% in size
Target sequence (P10636 561-689 P618L limits assumed): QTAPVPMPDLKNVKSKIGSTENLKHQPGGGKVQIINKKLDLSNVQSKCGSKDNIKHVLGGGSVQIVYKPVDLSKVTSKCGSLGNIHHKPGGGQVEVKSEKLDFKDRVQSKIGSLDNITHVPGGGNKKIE
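Human K18 P301L fragment (15 uM unlabeled plus 0.24 uM Alexa 594-labeled) in 100 mM sodium acetate pH 7 with compound, aggregation induced by 20 uM heparin for 6 hr at 37 C. ThT (30 uM) added for 1 hr, then Alexa 594 FP read.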
TRb SRC2 PPI – inhibitors of human thyroid hormone receptor beta-SRC2 interaction; P10828; TRbeta-SRC2 peptide binding, fluorescence polarization; receptor liganded with 1 µM T3; AID 1469; Potency, µM (highest dose often 106 µM), inactives show at the top dose activity change, negative = inhibition, most hits filed as inhibitors; hit rate 0.065% among 280,000;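 also: plate controls were bound peptide for no effect and peptide without receptor for full effect; nearly all actives have a fitted effect of over 50% in size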
Target sequence (P10828 whole entry, looked up): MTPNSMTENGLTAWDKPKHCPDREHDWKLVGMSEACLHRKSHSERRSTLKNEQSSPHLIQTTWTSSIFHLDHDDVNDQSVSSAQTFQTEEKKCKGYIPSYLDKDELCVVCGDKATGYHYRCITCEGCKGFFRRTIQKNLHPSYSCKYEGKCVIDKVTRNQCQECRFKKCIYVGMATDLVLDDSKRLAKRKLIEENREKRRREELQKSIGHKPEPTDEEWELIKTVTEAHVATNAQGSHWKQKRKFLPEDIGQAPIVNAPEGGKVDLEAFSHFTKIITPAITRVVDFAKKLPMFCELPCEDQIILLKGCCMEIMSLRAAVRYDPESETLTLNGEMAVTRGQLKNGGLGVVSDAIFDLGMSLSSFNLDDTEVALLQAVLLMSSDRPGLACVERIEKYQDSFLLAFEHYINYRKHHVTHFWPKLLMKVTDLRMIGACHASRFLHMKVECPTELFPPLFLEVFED
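Polarization signal, normalized between peptide-alone and full complex controls, measured compound effects on T3-liganded human TRb LBD (0.6 uM) binding 20 nM Texas Red SRC2 peptide after 5 hr.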
Tau ThT inhib – blocks human tau fibril formation measured by thioflavin T; AID 1460; recombinant tau K18 P301L (four-repeat tau fragment), heparin-induced fibrillization, ThT fluorescence; hit rate 2.1% among 270,000; Potency, µM (doses to about 57.4 µM), for the others: at the top dose activity, negative = inhibition, hits mostly inhibitors; also: nearly all actives have a fitted effect of over 55% in size
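Heparin-induced fibrillization of the P301L-mutant K18 repeat-domain fragment of human tau was followed by ThT binding in quantitative high-throughput format.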
The depositor's hits bear a star; u = inconclusive; x = no result shown; [ ] = remark or other dose. Shown are actives, neighbours in structure and some others; about 3.1% of the full set was active somewhere. Unless noted, calls follow the shape of the dose curve; as a rule, active = well fitted curve in the direction sought with a large enough effect; inconclusive = small, poorly fitted or top-dose-only effect, or another doubt; inactive = no such curve, though single readings can be large; an effect the other way counts as inactive or inconclusive. Unless noted, % is scaled to controls: 0 for no effect and ±100 for the full control effect; potency is read from the fitted curve at half-maximal effect.

SMILES | Tau fluor counter | TR SRC2 fluor cs | Tau fibril FP | TRb SRC2 PPI | Tau ThT inhib
COc1ccc(OCC(=O)NNc2c3ccccc3nc3ccccc23)cc1 | 16µM*[quencher] | -8% | u | -2% | 6.3µM*
CCOc1cc(/C=C2\SC(=S)N(Nc3ccccc3)C2=O)ccc1O | 13µM*[quencher] | 28% | 1% | u | 11µM*
CC(C)CC(CSc1ccc(Br)cc1)N1CCN(CC(C)C)CCC1=O (stereo unspecified) | x | -4% | x | 6% | x
O=C1NN(c2ccc(Cl)c(Cl)c2)C(=O)/C1=C/c1cccc(OC(=O)c2cccs2)c1 | u | -14% | u | 7% | 16µM*
CCOC(=O)c1ccc(Nc2c(-c3ccc(OC)cc3)nc3nc[nH]n23)cc1 | -19% | 1% | 5% | -2% | -6%
COc1ccc(S(=O)(=O)N2CCN(Cc3nc4ccc(C)cc4o3)CC2)cc1Cl | -23% | -3% | 3% | 3% | -4%
Cc1ccccc1NC(=S)NC(NC(=O)COc1ccccc1)C(Cl)(Cl)Cl (stereo unspecified) | -19% | -5% | u | 0% | 14µM*
COc1cc(CN(C(=O)c2ccc(C)cc2)C2CCS(=O)(=O)C2)cc(OC)c1OC (stereo unspecified) | -5% | 2% | 0% | -2% | -3%
O=C(CSc1cccc2cccnc12)N/N=C/c1ccc(O)cc1 | -7% | -1% | 0% | -4% | u
Cc1ccc(S(C)(=O)=O)cc1S(=O)(=O)Nc1cccc(Cl)c1 | 6% | -1%[53 µM] | 4% | -5%[53 µM] | 9%
Cc1ccc(CCNC(=O)c2c[nH]c3ccc(S(=O)(=O)Nc4cccc(C(F)(F)F)c4)cc3c2=O)cc1 | u | -1% | 7.9µM* | 0% | u
Oc1ccc(N=Nc2c(O)ccc3ccccc23)cc1 | 11µM*[quencher] | -1% | u | 10% | 2.5µM*
CC1CCCN(c2ccc(/C=C(\C#N)c3nn(-c4ccccc4)c(N)c3C#N)cc2[N+](=O)[O-])C1 (stereo unspecified) | u | -7% | -4% | -24% | 14µM*
NC(=O)[C@@H]1[C@@H]2C(=O)N(c3ccc(F)cc3)C(=O)[C@@H]2[C@H]2C=Cc3ccccc3N21 | -25% | 4% | u | 3% | 14µM*
O=C(Nc1nnc(S(=O)(=O)N2CCCCCC2)s1)c1ccccc1Cl | u | -5% | -4% | -2% | u
O=C(COc1ccc(F)cc1)NCC(c1ccc(Cl)cc1)N1CCCCC1 (stereo unspecified) | 4% | 40µM*[quencher] | 0% | -26% | 11%
O=C(Cc1cc(=O)[nH][nH]1)N/N=C/C=C/c1ccccc1 | -22% | -2% | u | -7% | 13µM*
Nc1ccc2oc3ccc(N)cc3c(=O)c2c1 | -20% | -8% | 4% | 8% | 14µM*
COc1ccc(CCCc2nnc(SCC(=O)Nc3cccc(C)c3)o2)cc1C | -24% | -1% | -22% | -1% | -14%
CCN(CC)c1ccc(/C=c2/sc3nnc(-c4ccccc4C)n3c2=O)cc1 | -10% | 19% | 5% | 14% | u
Cc1ccc(S(=O)(=O)Nc2ccc(-c3ccc(N4CCCCCC4)nn3)cc2)cc1C | -24% | u | -4% | -16% | -10%
COC(=O)c1c(C)[nH]c(C=O)c1-c1ccccc1 | -11% | -1% | 7% | 0% | -16%
CCc1cc(C(=O)O)c(NC(=O)/C=C/c2ccc(OC)c(OC)c2)s1 | -15% | -20% | 0% | 4% | u
Cc1ccc(-c2nn(-c3ccccc3)cc2C(=O)Nc2ccc(C)c(S(=O)(=O)N3CCOCC3)c2)cc1 | u | 4% | 16µM* | 1% | -1%
Cc1ccc(C)c2[nH]c(=O)c(C(c3nnnn3Cc3ccccc3)N3CCc4ccccc4C3)cc12 (stereo unspecified) | -21% | 0% | u | -5% | 22µM*
SMILES | Tau fluor counter | TR SRC2 fluor cs | Tau fibril FP | TRb SRC2 PPI | Tau ThT inhib
COC(=O)CS(=O)(=O)c1nc2ccccc2nc1N1CCCCC1 | -19% | 3% | -3% | -6% | u
Cc1ccc(S(=O)(=O)C(I)I)cc1 | x | -10%[201 µM] | x | -3%[201 µM] | x
Cc1ccc2nc(-c3ccc(C)o3)c(Nc3ccc4c(c3)OCCO4)n2c1 | u | 0.0013µM*[quencher] | 8% | -15% | u
COc1ccc(N2CSC3=C(C#N)C(c4cccs4)CC(=O)N3C2)cc1 (stereo unspecified) | u | 3% | 25µM* | 9% | 13µM*
COc1ccc(NC(=O)c2cc(OCCCN(C)C)nn2Cc2ccccc2)cc1 | x | -1% | x | 1% | x
Cc1ccc2c(c1)N(CC(=O)NCc1cccc(Cl)c1)C(=O)c1cccnc1O2 | -19% | -3% | -12% | -1% | -9%
NS(=O)(=O)c1ccc(N=Nc2c(O)ccc3ccccc23)cc1 | -26% | -4% | 0% | -13% | 1.1µM*
CNc1ccc(/C=C/C(=O)c2ccc3c(c2)OCCO3)cc1[N+](=O)[O-] | u | -10% | 2% | -5% | 2.5µM*
Nc1scc2c(C(=O)N/N=C/c3ccc(Cl)cc3)nn(-c3ccccc3)c(=O)c12 | u | -4% | u | -10% | 11µM*
CCCC(C)C(=O)Nc1nc(C)c(-c2csc(Nc3ccc(Cl)cc3)n2)s1 (stereo unspecified) | 16µM*[quencher] | 8% | 11% | 5% | u
Cc1cccc(OCCn2cc(/C=N/NC(=O)c3ccncc3)c3ccccc32)c1 | 16µM*[quencher] | -5% | 2% | 5% | u
COc1ccccc1NCCC(=O)OCC(=O)NC1CC1 | 4% | 3.5µM*[quencher] | 1% | u | 6%
Cc1oc(-c2ccccc2Cl)nc1CS(=O)CC(=O)N1CCN(c2cccc(C(F)(F)F)c2)CC1 (stereo unspecified) | 2% | 1% | 13% | -9% | u
COc1cccc(CNCCSc2nnnn2C)c1 | 6% | -7% | -1% | -3% | 5%
Cc1cc2cc(C=C(C#N)C#N)c(Cl)nc2cc1C | -13% | -7% | u | 6% | 3.2µM*
O=[N+]([O-])c1cccc(S(=O)(=O)NCCNS(=O)(=O)c2cccc([N+](=O)[O-])c2)c1 | x | 0% | x | 6% | x
CCOc1ccc(CNC(=O)c2cnc3sc(N4CCOCC4)nn3c2=O)cc1OC | -12% | 1995µM*[quencher] | -10% | u | -9%
O=C(Nc1cccc([N+](=O)[O-])c1)Nc1cccs1 | 20µM*[quencher] | -2% | 10% | 1% | u
Cn1ccc2cc(NC(=O)Nc3cccnc3)ccc21 | 14µM*[quencher] | -6% | u | -8% | u
COc1ccc(NC(=O)N2CCOc3ccc(Cl)cc32)cc1 | 8.9µM*[quencher] | u | 14% | 1% | -10%

Source: PubChem
